Results taken from PubChem BioAssay AID1159580 (chemical genetic matrix, 2015).
The whole screen tested about 5,500 compounds, of which about 2,000 (36%) were called active. About 18% were inconclusive and are not listed. Cut-off read from the data, not from the text of the source: active = normalized growth mostly below about 0.91 (no sharp cut-off); inconclusive = no clear call, values can overlap the other calls; inactive = mostly above about 0.92. The list shows a part of the results.

Assay: chemical genetic growth profiling, strain panel (AID 1159580);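 note: tested at 20 µM; growth read once vehicle control cultures reached saturation at 30 °C; 1 = growth at the plate median or of vehicle wells; lower values mean less growth of the strain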
Details: S. cerevisiae deletion strains, growth OD

Measured: normalized growth

COC(=O)c1cc2c(cn1)[nH]c1ccccc12
inactive: locus YAL040C, strain CLN3, stronger effect = lower value 0.978 | locus YCL061C, strain MRC1 (second series), stronger effect = lower value 1 | locus YDR150W, strain NUM1, stronger effect = lower value 0.999 | locus YDR363W, strain ESC2, stronger effect = lower value 0.996 | locus YER002W, strain NOP16, stronger effect = lower value 0.986 | locus YMR263W, strain SAP30, stronger effect = lower value 1 | locus YMR307W, strain GAS1, stronger effect = lower value 0.998 | locus YNL153C, strain GIM3, stronger effect = lower value 0.995 | locus YNL175C, strain NOP13, stronger effect = lower value 0.988 | locus YNL197C, strain WHI3, stronger effect = lower value 0.993 | locus YNL224C, strain SQS1, stronger effect = lower value 0.981 | locus YNL322C, strain KRE1, stronger effect = lower value 1.01 | locus YOR083W, strain WHI5 (second series), stronger effect = lower value 0.96 | locus YPL241C, strain CIN2, stronger effect = lower value 1
